Where “and” joins values, the source holds several entries; their conditions need not be identical. Equal values may be shown once. Inconclusive results are not listed. Calls of active or inactive are those of the source. Calls come from the whole dose curve; as a rule, active = well fitted cell-killing curve with a large enough effect; inconclusive = small, poorly fitted or top-dose-only effect; inactive = flat fitted curve, though single readings scatter.
Experiment: qHTS of pediatric cancer cell lines to identify multiple opportunities for drug repurposing: Confirmatory screen for A673 cells (AID 1347110);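 note: cells exposed to compound for 48 h before the viability read; nearly all actives have a fitted effect of over 65% in size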
Conditions: A673 Ewing sarcoma cell viability; series mostly up to 45.9 µM
Text: Drug repurposing or repositioning has been offered as a strategy for drug development in oncology programs. This approach has special potential for childhood cancers and other rare or orphan diseases, where the expected return on new drug development has been a disincentive to pharmaceuticals.
In this project we exploit the poly-pharmacology of drugs to discover new indications via phenotypic screening of a panel of 19 well-characterized cell lines derived from solid tumors seen in children and adolescents. The goal is to identify approved drugs with previously unrecognized anticancer properties that has the potential to reveal new mechanisms and biological processes involved in carcinogenesis or drug resistance. We employed a titration-based paradigm (quantitative high-throughput screening or qHTS), where all compounds were tested at multiple concentrations for their effect on cell viability. Concentration-response curves (CRCs) were derived directly from the primary screen, and both potency and efficacy values were used to identify compounds with robust bioactivity profiles. We screened the NIH Chemical Genomics Center (NCGC) Pharmaceutical Collection (NPC) and Mechanism Interrogation Plate (MIPE) small molecule collections of approved and investigational compounds against these cell lines; and measured metabolically active cells after 48 hours of compound treatment as a proxy for cell viability.
Assay Submitter: Nathalia J. Martinez, National Center for Advancing Translational Sciences, National Institutes of Health, Rockville, MD, USA; email: natalia.martinez@nih.gov.
[1] Shen, M et al. Quantitative high-throughput phenotypic screening of pediatric cancer cell lines identifies multiple opportunities for drug repurposing. Oncotarget 2017 Dec 19;9(4):4758-4772. PMID 29435139.
The cells were obtained from University of North Carolina (UNC), Pediatric Preclinical Testing Program (PPT), and Coriell Institute (CI).
qHTS cell viability assay:
Cells were assayed in growth media at a density of 500-1,000 cells/well. Five microliters of cells were dispensed into 1,536-well, white, solid-bottom, TC-treated plates (Greiner Bio One) using a multidrop dispenser and incubated at 37 degrees C, 5% CO2, under a humidified atmosphere for 5 hours. Twenty-three nanoliters of compounds and controls (neutral control DMSO or positive control bortezomib at final concentration of 2.3 uM) were subsequently transferred by Kalypsys pintool. For primary screens, the MIPE collection was tested at 11-point dilutions (final concentrations range from 0.78 nM to 46 µM) and the NPC collection at 8-point dilutions (final concentrations range from 0.59 nM to 46 µM). Compounds tested in follow-up screens were assayed at 11-point dilutions. Cells were incubated for 48 hours, followed by addition of 3 uL of CellTiter-Glo (Promega). After a 15min incubation at room temperature, samples were analyzed for luminescence intensity using a ViewLux High-throughput CCD imager equipped with clear filters.
Potency is the fitted concentration of half-maximal effect.

Row | Compound | Potency
1 | COc1ccc(-c2coc3cc(O)cc(O)c3c2=O)cc1 | 0.117 µM (active)
2 | CC[C@@H]1C=C(C)C[C@H](C)C[C@H](OC)[C@H]2O[C@@](O)(C(=O)C(=O)N3CCCC[C@@H]3C(=O)O[C@H](C(C)=C[C@@H]3CC[C@H](Cl)[C@H](OC)C3)[C@H](C)[C@@H](O)CC1=O)[C@H](C)C[C@H]2OC | inactive
3 | CCc1ccc(OCc2ccccc2C(=O)Nc2ccc3nc(C)cc(N)c3c2)cc1 | 3.69 µM (active)
4 | O=c1[nH]cnc2c1ncn2[C@H]1CC[C@@H](CO)O1 | inactive
5 | CC(C)(C(=O)NCC(F)(F)C(F)(F)F)C(=O)N[C@@H]1C(=O)Nc2ccccc2-c2ccccc21 | inactive
6 | CCOc1ccc(Nc2nc(-c3c(C)nc4ccccn34)cs2)cc1 | 0.131 µM (active)
7 | CO[C@H]1C[C@@H]2CC[C@@H](C)[C@@](O)(O2)C(=O)C(=O)N2CCCC[C@@H]2C(=O)O[C@H]([C@H](C)C[C@@H]2CC[C@H](OCCO)[C@H](OC)C2)CC(=O)[C@H](C)C=C(C)[C@@H](O)[C@@H](OC)C(=O)[C@H](C)C[C@H](C)C=CC=CC=C1C | inactive
8 | NS(=O)(=O)c1cccc2c1C(=O)c1cccc(O)c1C2=O | 2.33 µM (active)
9 | O=C1C(Cl)=C(NCCN2CCOCC2)C(=O)c2ncccc21 | 2.08 µM (active)
10 | CC1(C)S[C@H]2[C@H](NC(=O)[C@@H](N)c3ccc(O)cc3)C(=O)N2[C@@H]1C(=O)O | inactive
11 | C=C1C(=O)[C@@]23C(CC[C@@H]1[C@H]2O)[C@@]12CO[C@]3(O)[C@@H](O)[C@@H]1C(C)(C)CC[C@@H]2O (stereo not given in full) | 9.27 µM (active)
12 | COc1cc2nc(-c3ccc(N4CCN(C)CC4)cc3)nc(NCCN3CCOCC3)c2cc1OC | 0.208 µM (active)
13 | O=C(Nc1cccc(Br)c1)c1cccc(S(=O)(=O)N2CCCCCC2)c1 | inactive
14 | O=C(O)c1ccc(-c2cc3cccnc3c(-c3ccc4nonc4c3)n2)cc1 | 0.928 µM (active)
15 | CC(C)n1nc(-c2ccc3oc(N)nc3c2)c2c(N)ncnc21 | 0.147 µM (active)
16 | Cc1[nH]c(C=C2C(=O)Nc3ccc(S(=O)(=O)Cc4c(Cl)cccc4Cl)cc32)c(C)c1C(=O)N1CCC[C@H]1CN1CCCC1 | 13.1 µM (active)
17 | Oc1ccc(C2CCN(c3ccnc4ccccc34)CC2)cc1O | 2.61 µM (active)
18 | Cc1nnc(C(C)C)n1C1C[C@H]2CC[C@@H](C1)N2CC[C@H](NC(=O)C1CCC(F)(F)CC1)c1ccccc1 (stereo not given in full) | inactive
19 | N[C@@]1(C(=O)O)CS(=O)(=O)[C@H]2[C@H](C(=O)O)[C@H]21 | inactive
20 | CC(=O)Nc1ccc([C@H](C)C(=O)Nc2ncc(C(C)C)s2)cc1 | 2.61 µM (active)

Row | Compound | Potency
21 | O=C1c2ccccc2-[n+]2ccc3c([nH]c4ccccc43)c21 | 2.93 µM (active)
22 | Nc1ncnc2c1ncn2[C@@H]1O[C@@H](CO)[C@H](O)[C@H]1O | inactive
23 | CC[C@]1(O)C[C@@H]2CN(CCc3c([nH]c4ccccc34)[C@@](C(=O)OC)(c3cc4c(cc3OC)N(C=O)[C@@H]3C45CCN4CC=C[C@](CC)([C@H]45)[C@@H](OC(C)=O)[C@]3(O)C(=O)OC)C2)C1 (stereo not given in full) | inactive
24 | CC(=NNC(=S)N1CCC1)c1ccccn1 | 23.3 µM (active)
25 | CC1(C)O[C@H]2C[C@@H]3[C@H]4CCC5=CC(=O)C=C[C@]5(C)[C@@]4(F)[C@@H](O)C[C@]3(C)[C@]2(C(=O)CO)O1 | inactive
26 | COc1ccc2c(Oc3ccc(NC(=O)c4c(C)n(CC(C)(C)O)n(-c5ccccc5)c4=O)cc3F)ccnc2c1 | 14.7 µM (active)
27 | O=C(O)c1ccc(-c2c[nH]c3ncc(-c4ccccc4)cc23)cc1C1CCCC1 | inactive
28 | CC[C@]1(O)C[C@@H]2CN(CCc3c([nH]c4ccccc34)[C@@](C(=O)OC)(c3cc4c(cc3OC)N(C)[C@H]3[C@@](O)(C(=O)OC)[C@H](OC(C)=O)[C@]5(CC)C=CCN6CC[C@]43[C@@H]65)C2)C1 | 32.9 nM (active) and 36.9 nM (active)
29 | CC1(C)CCC[C@@]2(C)[C@@H]1CC[C@@]1(C)OC(=O)C[C@H]21 | inactive
30 | NC1=N[C@@]2(c3cc(NC(=O)c4ccc(F)cn4)ccc3F)COC[C@@H]2CS1 | inactive
31 | O=C(NCc1ccncc1)C12C[C@H]3C[C@@H](C1)CC(c1ccc(Cl)cc1)(C3)C2 | 9.27 µM (active)
32 | COc1ccc(-c2nc(N3CCOCC3)c3sc(CN(C)c4ncc(C(=O)NO)cn4)cc3n2)cn1 | 1.65 µM (active)
33 | CO[C@H]1C(=O)[C@]2(C)[C@@H](OC)C[C@H]3OC[C@@]3(OC(C)=O)[C@H]2[C@H](OC(=O)c2ccccc2)[C@]2(O)C[C@H](OC(=O)[C@H](O)[C@@H](NC(=O)OC(C)(C)C)c3ccccc3)C(C)=C1C2(C)C | 0.0059 µM (active)
34 | CC(=O)Oc1cc2c(s1)CCN(C(C(=O)C1CC1)c1ccccc1F)C2 (stereo not given) | 1.04 µM (active)
35 | CO[C@H]1C=CC=C(C)C(=O)NC2=CC(=O)C(NCCN(C)C)=C(C[C@@H](C)C[C@H](OC)[C@@H](O)[C@@H](C)C=C(C)[C@@H]1OC(N)=O)C2=O | 16.5 µM (active)
36 | CNC1CCC(N(Cc2cccc(-c3ccncc3)c2)C(=O)c2sc3c(F)ccc(F)c3c2Cl)CC1 (stereo not given) | 20.8 µM (active)
37 | CN(C)C1CCN(C(=O)c2ccc(NC(=O)Nc3nc(N4CCOCC4)nc(N4CCOCC4)n3)cc2)CC1 | 0.0737 µM (active)
38 | OC[C@H]1O[C@@H](n2cnc3c2NC=NC[C@@H]3O)C[C@H]1O | 1.04 µM (active)
39 | COc1cc(N2CCC(N3CCN(C)CC3)CC2)ccc1Nc1ncc(Cl)c(Nc2ccccc2S(=O)(=O)C(C)C)n1 | 3.29 µM (active)
40 | COc1ncc(-c2ccc3nccc(-c4ccnnc4)c3c2)cc1NS(=O)(=O)c1ccc(F)cc1F | 0.208 µM (active)
